# Data taken from PMC4336329 (PLoS ONE, 2015).
# Screen size: about 310,000 compounds; about 14,000 (4.5%) showed an effect of 50% or more. Effects have a minus sign here. This excerpt belongs to a sample that is enriched for strong results.
# Target: human ether-à-go-go-related gene (hERG) potassium channel (human, UniProt Q12809)
# Assay: primary screen, population patch clamp on CHO cells stably expressing hERG; higher = less effect of the substance
# 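Note: peak tail current of the secondary pulse compared with the same well before compound.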
# human ether-à-go-go-related gene (hERG) potassium channel, sequence (Q12809 whole entry, looked up): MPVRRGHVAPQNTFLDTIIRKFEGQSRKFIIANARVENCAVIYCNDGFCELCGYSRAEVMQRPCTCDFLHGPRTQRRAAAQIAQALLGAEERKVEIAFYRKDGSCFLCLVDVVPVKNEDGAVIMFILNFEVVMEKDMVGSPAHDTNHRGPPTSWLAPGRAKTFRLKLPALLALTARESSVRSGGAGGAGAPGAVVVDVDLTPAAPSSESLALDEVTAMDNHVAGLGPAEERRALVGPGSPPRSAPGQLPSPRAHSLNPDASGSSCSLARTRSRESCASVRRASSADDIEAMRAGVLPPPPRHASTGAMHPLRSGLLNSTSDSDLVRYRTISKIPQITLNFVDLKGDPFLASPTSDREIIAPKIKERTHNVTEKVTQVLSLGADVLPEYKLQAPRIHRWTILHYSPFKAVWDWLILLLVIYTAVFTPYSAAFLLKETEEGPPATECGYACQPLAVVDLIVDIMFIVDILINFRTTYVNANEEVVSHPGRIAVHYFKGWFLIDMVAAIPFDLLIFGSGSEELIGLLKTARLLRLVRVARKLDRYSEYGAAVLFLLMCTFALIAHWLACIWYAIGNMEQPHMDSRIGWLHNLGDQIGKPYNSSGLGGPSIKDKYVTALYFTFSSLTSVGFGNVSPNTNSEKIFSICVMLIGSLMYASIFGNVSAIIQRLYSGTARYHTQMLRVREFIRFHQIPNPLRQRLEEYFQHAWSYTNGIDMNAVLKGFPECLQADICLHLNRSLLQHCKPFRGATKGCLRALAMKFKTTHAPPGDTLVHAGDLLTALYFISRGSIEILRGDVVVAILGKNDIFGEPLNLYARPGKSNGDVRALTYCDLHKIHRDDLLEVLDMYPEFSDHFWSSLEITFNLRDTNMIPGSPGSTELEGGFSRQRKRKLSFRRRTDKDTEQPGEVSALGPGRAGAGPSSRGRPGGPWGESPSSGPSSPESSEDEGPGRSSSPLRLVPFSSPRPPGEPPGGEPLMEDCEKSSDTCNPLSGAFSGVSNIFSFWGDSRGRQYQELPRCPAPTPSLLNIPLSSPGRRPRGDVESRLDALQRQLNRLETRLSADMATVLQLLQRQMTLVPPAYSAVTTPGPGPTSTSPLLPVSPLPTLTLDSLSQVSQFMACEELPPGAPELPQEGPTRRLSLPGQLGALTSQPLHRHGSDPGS
row,Compound,"hERG current change (%, negative = inhibition) at 10uM [%]"
1,CC(=O)N1CCN(C(=O)c2cc(C)nc3ccccc23)CC1,31.1
2,O=C(NCCC(=O)N(CCc1ccccc1)Cc1ccccc1)c1ccccc1Cl,-72.9
3,Cc1cccc(C)c1-n1nnnc1S(=O)(=O)Cc1ccccc1Cl,-18.2
4,NC(=O)C1CCN(CC(=O)Nc2ccccc2C(=O)NC2CC2)CC1,1.42
5,COC(=O)c1ccccc1NC(=O)C12CC3CC(C1)CC(n1cnc(Cl)n1)(C3)C2,-38.5
6,O=c1[nH]c(SCc2ccc(Cl)cc2)nc2ccccc12,3.49
7,Cc1c(N=N/C(C(=O)Nc2ccccc2)=C(/O)c2ccccc2)c(=O)n(-c2ccccc2)n1C,8.85
8,CCOC(=O)CN1CC23C=CC(O2)C(C(=O)Nc2ccc4c(c2)OCO4)C3C1=O (stereo not shown),4.95
9,COc1cnc(-c2ccccc2)nc1Oc1cccc(C)c1C,-0.114
10,Cc1ccc(N2CC(O)Cn3c2nc2c3c(=O)[nH]c(=O)n2C)cc1 (stereo not shown),13.3
11,NNC(=O)COc1ncn(-c2ccccc2)n1,18
12,Cn1c(-c2ccc(Cl)cc2)cnc1NCc1cc2c(cc1[N+](=O)[O-])OCO2.O=C(O)C(=O)O,-62.6
13,Cc1cc(Nc2c(C)n(C)n(-c3ccccc3)c2=O)n2c(nc3ccccc32)c1C#N,-73.6
14,Cc1ccc(NS(=O)(=O)c2cccc(C(=O)NCC(c3ccc(F)cc3)N3CCOCC3)c2)cc1 (stereo not shown),-16.8
15,Cc1ccc(-c2nc(CS(=O)CC(=O)NCCN3CCCC3)c(C)o2)cc1 (stereo not shown),-5.74
16,CCCC(C)NC(=O)c1sc2nc3n(c(=O)c2c1C)CCC3 (stereo not shown),-6.29

row,Compound,"hERG current change (%, negative = inhibition) at 10uM [%]"
1,Cc1ccc(S(=O)(=O)N2CCCC2CNC(=O)c2ccc(F)c(F)c2)cc1 (stereo not shown),-52.5
2,CCOCc1nc(C)c(Cl)c(NS(=O)(=O)c2ccc(N)cc2)n1,13.9
3,O=C(CN1CCCC1)Nc1ccc(Cl)cc1C(=O)c1ccccc1.O=C(O)C(=O)O,-46.8
4,Cc1ccc2c(c1)c(/C=C/c1cc[n+](C)cc1)c(C)n2C.[I-],-10.9
5,CCCC[N+]12CCC(CC1)C(Cc1ccccc1)C2.[Br-] (stereo not shown),21.9
6,COc1ccc(CCC(=O)Nc2cc(Cl)ccc2N2CCN(C)CC2)cc1,-50.1
7,CN1C(C(=O)NCc2ccc(OC(F)(F)F)cc2)CC2Cn3c(nc4cc5ccccc5cc43)C21 (stereo not shown),-69.4
8,CCN1C(=O)N(CC)C2C1N(C(C)=O)C(=O)N2C(C)=O (stereo not shown),-6.42
9,Cc1nn(C)c(N)c1-c1ccccc1,25.4
10,O=C(NCCCn1ccnc1)/C(=C\c1ccccc1F)NC(=O)c1ccccc1,-75
11,Cc1nn(C)c(C)c1S(=O)(=O)N(CC(=O)NCc1ccco1)c1ccc(C(C)C)cc1,16.6
12,COc1ccc(CNC(=O)CCOc2ccc(C(C)(C)C)cc2)cc1,8.47
13,COc1ccc(NC(=O)CCN2C(=O)c3cccc([N+](=O)[O-])c3C2=O)cc1,-5.08
14,O=C(CN1CCN(Cc2ccc(Cl)cc2)CC1)N/N=C/c1cccc(F)c1,-69.2
15,CC(C)Cc1nnc(NC(=O)CCC(=O)N2CCC(C)CC2)s1,0.442
